Data reported in ChEMBL document CHEMBL3988442, “University of Dundee, Small-Polar-MMV Screening Library” (2021).
For some assays here: Results with a measured potency or affinity are listed apart.

Columns and labels:
Parameters in all cases: scale not given: direction of the effect not stated beside the values
[1] = molecular target: Protein translocase subunit SecA (Escherichia coli (strain K12)) (UniProt P10408); test: Assay to Identify E. coli SecA ATPase Inhibitors; assay type: functional; conditions: 30 µM
Protein translocase subunit SecA (Escherichia coli (strain K12)), sequence (P10408 whole entry): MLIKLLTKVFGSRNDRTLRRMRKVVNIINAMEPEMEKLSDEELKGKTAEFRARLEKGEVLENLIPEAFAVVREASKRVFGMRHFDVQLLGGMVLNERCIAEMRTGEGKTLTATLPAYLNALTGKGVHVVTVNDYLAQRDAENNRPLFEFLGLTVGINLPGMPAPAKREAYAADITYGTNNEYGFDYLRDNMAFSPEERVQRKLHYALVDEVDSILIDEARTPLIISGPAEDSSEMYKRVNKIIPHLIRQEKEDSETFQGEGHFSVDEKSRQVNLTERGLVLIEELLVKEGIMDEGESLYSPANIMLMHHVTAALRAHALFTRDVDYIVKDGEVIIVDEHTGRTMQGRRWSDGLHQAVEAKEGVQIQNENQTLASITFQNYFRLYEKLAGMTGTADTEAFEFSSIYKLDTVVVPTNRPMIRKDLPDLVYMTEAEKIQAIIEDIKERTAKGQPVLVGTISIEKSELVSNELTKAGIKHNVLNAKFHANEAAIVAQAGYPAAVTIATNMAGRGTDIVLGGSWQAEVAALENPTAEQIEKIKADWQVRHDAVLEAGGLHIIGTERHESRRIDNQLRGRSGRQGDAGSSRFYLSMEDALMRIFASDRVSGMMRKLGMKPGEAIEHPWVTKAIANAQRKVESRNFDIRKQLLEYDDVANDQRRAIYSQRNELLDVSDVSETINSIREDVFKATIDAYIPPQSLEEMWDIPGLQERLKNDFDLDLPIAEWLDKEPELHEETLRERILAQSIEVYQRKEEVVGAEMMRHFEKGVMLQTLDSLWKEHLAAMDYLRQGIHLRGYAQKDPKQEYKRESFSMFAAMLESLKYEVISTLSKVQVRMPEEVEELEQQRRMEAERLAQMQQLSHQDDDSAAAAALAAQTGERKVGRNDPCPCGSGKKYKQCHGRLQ

[2] = molecular target: T1, Ubiquitin-activating enzyme e1, putative (Leishmania donovani (strain BPK282A1)) (UniProt E9BSI1); test: Leishmania donovani Ubiquitin Activating Enzyme (LdE1); assay type: functional; conditions: 30 µM
T1 sequence (whole entry): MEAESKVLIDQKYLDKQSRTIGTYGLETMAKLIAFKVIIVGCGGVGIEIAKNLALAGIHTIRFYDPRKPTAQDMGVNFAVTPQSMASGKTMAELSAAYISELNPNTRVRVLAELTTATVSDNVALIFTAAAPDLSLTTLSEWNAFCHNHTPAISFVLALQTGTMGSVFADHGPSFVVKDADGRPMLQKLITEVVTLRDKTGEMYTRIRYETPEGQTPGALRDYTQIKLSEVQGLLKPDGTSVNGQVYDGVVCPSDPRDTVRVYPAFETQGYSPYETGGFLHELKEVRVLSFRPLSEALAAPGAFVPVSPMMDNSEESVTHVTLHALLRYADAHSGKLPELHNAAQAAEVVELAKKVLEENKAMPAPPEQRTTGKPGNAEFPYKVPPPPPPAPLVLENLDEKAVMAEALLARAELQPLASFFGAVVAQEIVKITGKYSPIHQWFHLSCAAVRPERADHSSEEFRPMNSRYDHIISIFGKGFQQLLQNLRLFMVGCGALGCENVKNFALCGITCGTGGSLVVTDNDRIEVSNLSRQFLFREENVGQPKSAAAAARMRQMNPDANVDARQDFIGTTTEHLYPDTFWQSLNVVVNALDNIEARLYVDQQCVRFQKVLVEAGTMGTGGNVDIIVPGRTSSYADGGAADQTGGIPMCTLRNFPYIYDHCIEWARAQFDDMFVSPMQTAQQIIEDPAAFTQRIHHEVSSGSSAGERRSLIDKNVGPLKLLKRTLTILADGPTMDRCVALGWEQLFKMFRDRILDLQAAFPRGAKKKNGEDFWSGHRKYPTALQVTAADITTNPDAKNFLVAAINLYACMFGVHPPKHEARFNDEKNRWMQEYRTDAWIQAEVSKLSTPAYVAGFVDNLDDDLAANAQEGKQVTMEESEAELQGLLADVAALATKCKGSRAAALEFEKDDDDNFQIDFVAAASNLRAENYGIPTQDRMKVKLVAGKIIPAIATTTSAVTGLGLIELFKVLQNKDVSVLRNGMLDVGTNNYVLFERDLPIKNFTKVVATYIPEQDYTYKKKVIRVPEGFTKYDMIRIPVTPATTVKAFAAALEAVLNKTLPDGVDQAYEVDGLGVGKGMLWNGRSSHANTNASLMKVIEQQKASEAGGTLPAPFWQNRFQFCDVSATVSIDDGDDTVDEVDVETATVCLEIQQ

[3] = molecular target: AMP-activated protein kinase, AMPK (Homo sapiens) (UniProt P54646+O43741+P54619+Q9UGJ0+Q9Y478+Q13131+Q9UGI9); test: AMP-dependent Kinase enzyme assay. An in vitro enzyme assay that detects ADP turnover that is directly proportional to AMPK activity. This uses naive AMPK that is activated during the assay with MK-8722; assay type: functional; conditions: 30 µM
[4] = molecular target: Sialic acid-binding Ig-like lectin 9 (Homo sapiens) (UniProt Q9Y336); test: Hs-Siglec9 ALPHAscreen SOP 20170721; conditions: 10 µM
Sialic acid-binding Ig-like lectin 9 (Homo sapiens), sequence (Q9Y336 whole entry): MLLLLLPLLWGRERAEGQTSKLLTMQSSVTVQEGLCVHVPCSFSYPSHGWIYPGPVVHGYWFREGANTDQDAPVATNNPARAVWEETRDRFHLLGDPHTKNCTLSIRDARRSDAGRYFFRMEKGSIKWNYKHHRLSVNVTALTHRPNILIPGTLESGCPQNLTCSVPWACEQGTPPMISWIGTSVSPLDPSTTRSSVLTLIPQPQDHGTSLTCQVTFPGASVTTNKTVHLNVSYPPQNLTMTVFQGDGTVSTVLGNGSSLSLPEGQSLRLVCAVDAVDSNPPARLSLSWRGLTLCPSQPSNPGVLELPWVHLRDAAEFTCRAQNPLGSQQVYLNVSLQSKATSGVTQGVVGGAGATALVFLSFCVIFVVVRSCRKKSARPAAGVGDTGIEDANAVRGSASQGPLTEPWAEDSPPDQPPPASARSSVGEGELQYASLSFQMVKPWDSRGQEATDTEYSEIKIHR

Trypanosoma cruzi = test: Trypanosoma cruzi phosphomannomutase and mannose-1-phosphate guanylyltransferase assay; assay type: functional; conditions: 10 µM
[5] = molecular target: T2, Arginase-2, mitochondrial (Homo sapiens) (UniProt P78540); test: in vitro enzyme assay to detect the production of urea directly proportional to the activity of Arginase II; assay type: functional; conditions: 33.3 µM; also: in the data most compounds retested in dose-response had high values
T2 sequence (whole entry): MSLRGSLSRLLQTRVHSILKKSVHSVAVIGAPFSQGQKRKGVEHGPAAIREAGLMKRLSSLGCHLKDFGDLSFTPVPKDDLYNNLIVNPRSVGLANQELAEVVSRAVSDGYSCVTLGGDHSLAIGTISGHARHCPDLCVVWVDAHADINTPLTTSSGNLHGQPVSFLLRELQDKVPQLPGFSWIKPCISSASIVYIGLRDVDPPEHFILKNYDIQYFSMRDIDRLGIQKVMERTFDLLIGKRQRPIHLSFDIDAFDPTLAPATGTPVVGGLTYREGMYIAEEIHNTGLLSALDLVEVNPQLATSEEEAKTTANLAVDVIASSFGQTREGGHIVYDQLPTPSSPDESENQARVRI

[6] = molecular target: T3, Proteasome subunit beta (Trypanosoma cruzi) (UniProt O96673); test: Trypanosoma cruzi proteasome chymotrypsin-like activity (TcProtChymo) assay.; also: in the data most compounds retested in dose-response had high values; assay type: functional; conditions: 9.37 µM
T3 sequence (whole entry): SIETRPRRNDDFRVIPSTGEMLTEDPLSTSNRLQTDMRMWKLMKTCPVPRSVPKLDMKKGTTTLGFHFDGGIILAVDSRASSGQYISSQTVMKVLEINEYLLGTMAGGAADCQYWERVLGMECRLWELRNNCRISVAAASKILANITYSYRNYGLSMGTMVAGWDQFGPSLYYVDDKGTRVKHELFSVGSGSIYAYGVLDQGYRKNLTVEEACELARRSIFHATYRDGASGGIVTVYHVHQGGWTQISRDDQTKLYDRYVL

Homo sapiens = organism: Homo sapiens; test: To identify inhibition of the IFN signalling (Jak-Stat) pathway via expression of an eGFP reporter gene under the control of an IFN-stimulated response element (ISRE) containing MxA promoter.; assay type: functional; conditions: 30 µM
[7] = molecular target: T4, Tyrosyl-tRNA synthetase, putative (Trypanosoma cruzi (strain CL Brener)) (UniProt Q4DSP6); test: Trypanosoma cruzi tyrosyl tRNA synthetase (TcYRS) _High Tyrosine SOP; assay type: functional; conditions: 30 µM; also: in the data most compounds retested in dose-response had high values
T4 sequence (whole entry): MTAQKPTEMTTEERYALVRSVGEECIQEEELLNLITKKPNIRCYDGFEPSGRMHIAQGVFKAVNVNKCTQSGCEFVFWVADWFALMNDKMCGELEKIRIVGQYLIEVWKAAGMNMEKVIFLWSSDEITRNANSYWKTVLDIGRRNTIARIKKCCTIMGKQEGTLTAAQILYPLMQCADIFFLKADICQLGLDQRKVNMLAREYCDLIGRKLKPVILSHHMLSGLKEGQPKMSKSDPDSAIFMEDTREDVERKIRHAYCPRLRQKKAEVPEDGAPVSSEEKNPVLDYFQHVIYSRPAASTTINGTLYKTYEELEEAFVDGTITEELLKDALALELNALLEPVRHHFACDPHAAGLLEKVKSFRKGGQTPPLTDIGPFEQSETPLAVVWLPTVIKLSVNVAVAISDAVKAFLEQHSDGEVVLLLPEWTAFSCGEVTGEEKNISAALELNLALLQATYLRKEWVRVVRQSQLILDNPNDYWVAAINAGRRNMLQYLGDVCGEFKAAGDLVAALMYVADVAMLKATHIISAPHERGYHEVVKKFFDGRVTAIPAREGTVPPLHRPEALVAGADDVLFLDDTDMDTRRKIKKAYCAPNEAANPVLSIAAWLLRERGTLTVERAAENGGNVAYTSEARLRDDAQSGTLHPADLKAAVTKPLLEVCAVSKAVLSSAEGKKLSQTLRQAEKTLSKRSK

[8] = molecular target: T4, Tyrosyl-tRNA synthetase, putative (Trypanosoma cruzi (strain CL Brener)); test: Trypanosoma cruzi tyrosyl tRNA synthetase (TcYRS) SOP; assay type: functional; conditions: 30 µM
[9] = molecular target: Chromo domain-containing protein 1 (Saccharomyces cerevisiae (strain ATCC 204508 / S288c) (Baker's yeast)) (UniProt P32657); test: ScCHD-1 Enzyme Inhibition Assay; assay type: functional; conditions: 30 µM; also: in the data most compounds retested in dose-response had high values
Chromo domain-containing protein 1 (Saccharomyces cerevisiae (strain ATCC 204508 / S288c) (Baker's yeast)), sequence (P32657 whole entry, the tested form may be a part): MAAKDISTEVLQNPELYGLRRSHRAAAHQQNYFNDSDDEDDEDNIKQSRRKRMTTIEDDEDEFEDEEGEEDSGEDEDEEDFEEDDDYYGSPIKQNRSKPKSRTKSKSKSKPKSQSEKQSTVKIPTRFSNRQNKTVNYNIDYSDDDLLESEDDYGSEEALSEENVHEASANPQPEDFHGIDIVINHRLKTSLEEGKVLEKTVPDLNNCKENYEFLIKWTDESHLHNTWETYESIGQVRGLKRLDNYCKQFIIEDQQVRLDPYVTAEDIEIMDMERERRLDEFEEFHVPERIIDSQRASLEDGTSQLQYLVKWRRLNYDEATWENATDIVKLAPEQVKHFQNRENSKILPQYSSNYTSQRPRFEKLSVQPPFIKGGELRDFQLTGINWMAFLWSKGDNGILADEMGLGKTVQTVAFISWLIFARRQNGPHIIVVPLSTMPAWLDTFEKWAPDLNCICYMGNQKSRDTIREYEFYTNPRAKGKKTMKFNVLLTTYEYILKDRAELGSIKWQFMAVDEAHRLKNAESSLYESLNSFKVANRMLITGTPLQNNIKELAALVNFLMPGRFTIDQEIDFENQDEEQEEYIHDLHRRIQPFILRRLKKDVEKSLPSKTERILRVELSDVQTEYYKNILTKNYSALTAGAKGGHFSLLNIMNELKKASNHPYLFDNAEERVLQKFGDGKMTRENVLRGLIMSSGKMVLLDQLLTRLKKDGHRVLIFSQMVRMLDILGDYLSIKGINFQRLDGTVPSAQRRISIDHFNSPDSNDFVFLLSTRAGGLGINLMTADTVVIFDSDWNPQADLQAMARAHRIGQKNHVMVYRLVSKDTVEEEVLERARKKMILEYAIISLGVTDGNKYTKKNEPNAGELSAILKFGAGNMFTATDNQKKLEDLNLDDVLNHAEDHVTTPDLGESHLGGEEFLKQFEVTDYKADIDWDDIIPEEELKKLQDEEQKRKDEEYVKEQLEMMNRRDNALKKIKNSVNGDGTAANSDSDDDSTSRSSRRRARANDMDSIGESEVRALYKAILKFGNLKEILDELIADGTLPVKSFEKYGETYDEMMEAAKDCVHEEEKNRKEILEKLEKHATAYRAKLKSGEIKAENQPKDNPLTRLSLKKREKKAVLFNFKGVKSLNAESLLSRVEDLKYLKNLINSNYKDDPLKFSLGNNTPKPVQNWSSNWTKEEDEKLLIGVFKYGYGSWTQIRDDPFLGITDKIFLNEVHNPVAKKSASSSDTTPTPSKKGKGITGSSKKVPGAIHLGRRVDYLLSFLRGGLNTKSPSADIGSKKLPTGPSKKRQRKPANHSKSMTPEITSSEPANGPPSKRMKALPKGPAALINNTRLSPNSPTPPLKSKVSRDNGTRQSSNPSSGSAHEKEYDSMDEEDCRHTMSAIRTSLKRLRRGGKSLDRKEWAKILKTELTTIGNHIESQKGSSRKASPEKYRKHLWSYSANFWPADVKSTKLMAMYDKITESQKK

| Structure (SMILES) | Percent Effect [1] | Percent Effect [2] | Percent Effect [3] | Percent Effect [4] | Percent Effect (Trypanosoma cruzi) | Percent Effect [5] | Percent Effect [6] | Percent Effect (Homo sapiens) | Percent Effect [7] | Percent Effect [8] | Percent Effect [9] |
| --- | --- | --- | --- | --- | --- | --- | --- | --- | --- | --- | --- |
| COCCN(C)CCN1CC2(CCN(C(=O)C3CCOC3)CC2)OC1=O (configuration not stated) | -4.65% | 18.2% | 9.58% | 7.65% | 5.21% | -12.4% | 23.1% | 6.21% | 7.53% | 18.5% | -7.01% |
| COc1ccc(NC(=O)C2CCOC2)c(N2CCN(C(C)=O)CC2)n1 (configuration not stated) | -2.36% | 2.7% | -66.2% | 2.08% | -0.391% | 2.5% | 19.7% | 2.27% | 8.91% | 11% | -5.79% |
| OCCOc1nc(-c2ccccc2Cl)no1 | -1.86% | 11% | -5.12% | 4.94% | 4.9% | 18.6% | 20.4% | 24.7% | 6.45% | 20% | -5.57% |
| Cc1ccc(CN2CCC3(C2)C(=O)N(CC(C)C)c2ccccc23)s1 (configuration not stated) | -1.13% | -16.2% | -0.146% | 1.8% | -6.25% | 3.75% | 7.02% | 7.39% | 10.9% | 13.4% | -7.96% |
| Cc1noc(C)c1C(=O)N(C)Cc1nc(-c2ccccn2)no1 | -7.17% | 2.67% | -0.593% | 19% | 2.43% | 4.69% | 4.53% | -1.43% | 4.92% | 11.1% | -3.45% |
| O=C1CCC2(CCN(Cc3cc(F)ccc3Cl)CC2)CN1C1CCCC1 | 0.0694% | 13.3% | -4.38% | 3.44% | 3.99% | 0% | 18.1% | 18.2% | 7.1% | 13.6% | -2.27% |
| CCn1cc(CN2CCCN(C(=O)CCCn3cncn3)CC2)cn1 | -2.76% | 0% | 7.06% | 6.78% | 5.43% | 1.42% | 5.91% | 17.2% | 4.85% | 14.6% | -6.03% |
| CNC(=O)[C@@]12CCC3(CCN(C(C)=O)CC3)[C@@H]1CN(S(C)(=O)=O)C2 | -4.16% | 8.11% | -2.4% | -2.81% | -4.01% | 4.22% | -0.0858% | 1.1% | 5.38% | 6.17% | -3.18% |
| Cc1ccc(C(=O)N2CCC3(CC2)CC(c2ccccc2)C(=O)N3)cn1 (configuration not stated) | 0.117% | 18.7% | -5.79% | -1.61% | 1.93% | -48.9% | 18.1% | 4.12% | 1.04% | 27.5% | -17.9% |
| O=C(CN1CCCCC1Cn1cncn1)NCc1ccccn1 (configuration not stated) | -0.608% | 2.53% | -4.5% | -1.76% | -5% | 5.32% | -6.31% | 11% | 4.43% | 3.8% | -4.29% |
| CN(C)C(=O)CNC(=O)c1ccc(Cl)cc1F | -6.12% | 21.1% | -0.479% | -6.12% | 3.99% | -65.1% | 13.7% | 15.7% | 6.38% | -28.6% | -15.3% |
| CCOC[C@@H]1CCC[C@@]12CN(Cc1nccs1)CCO2 | 0.173% | 16% | -1.62% | -5.32% | 0.787% | 3.5% | 17.4% | 10.8% | 7.45% | 19.2% | -7.27% |
| Cc1cc(C(=O)N2CCN(C(=O)Cc3ccccn3)CC2)c(C)s1 | -3.63% | 6.33% | 1.98% | -0.00439% | -1.54% | -11% | 4.8% | -10.2% | 7.29% | 7.59% | 5.75% |
| Cc1nc(C)n(CC2CCCN2CCc2cccs2)n1 (configuration not stated) | -2.28% | 15.8% | 3.79% | -4.64% | 7.89% | -2.68% | 25.4% | 10.2% | 13.2% | -7.32% | -11.4% |
| O=C(c1cc[nH]n1)N1CCC(Nc2cccnn2)CC1 | -5.6% | 7.79% | 1.01% | -11.8% | 8.52% | -2.74% | 9.62% | 5.31% | 6.67% | 11.8% | -18.4% |
| Clc1ccc2cccnc2c1CN1CCCC1Cn1cncn1 (configuration not stated) | -1.02% | -10.8% | -3.88% | -0.559% | -5.85% | 4.99% | 7.18% | 63.7% | 7.92% | -1.22% | 5.04% |
| CCOc1ncccc1NC(=O)N1CCc2ccccc2C1 | -2.4% | -5.41% | -19.1% | 3.06% | -2.14% | 7.95% | 0% | -3.53% | -1.98% | -1.22% | 9.66% |
| CNS(=O)(=O)c1cccc(CNC(=O)c2c(C)nn(C)c2C)c1 | -5.54% | 11.4% | -3.57% | -3.8% | -2.15% | 1.07% | 9.78% | 30.5% | -1.04% | 2.53% | -12.7% |
| COc1ccc(OC)c(C(O)CN2CC(n3cccn3)C2)c1 (configuration not stated) | -3.82% | -10.5% | 2.67% | 6.6% | 9.02% | 4.98% | 9.52% | -12.8% | 6.37% | 9.76% | -8.21% |
| CN(C)C(=O)N1C[C@@H]2COC[C@]2(CNS(C)(=O)=O)C1 | -1.78% | -2.7% | 5.5% | 5.41% | -1.27% | 2.87% | 16.8% | -0.0949% | 0% | -5.13% | 3.04% |
| CC(NC(=O)NCCCNS(C)(=O)=O)c1ccncc1 (configuration not stated) | -4.34% | 6.33% | 4.73% | 0.18% | -2.97% | -1.5% | 8.4% | -9.13% | 12.5% | 17.7% | -4.71% |
| CN1CCN(Cc2cccnc2)C2(CCN(c3ncc(F)cn3)C2)C1=O (configuration not stated) | -4.27% | 5.2% | 2.79% | 8.1% | -0.885% | -13.8% | 2.33% | -4.32% | 4.3% | 8.64% | -0.489% |
